IkB signaling: IkB pathway inhibition in ABC-DLBCL cells | AID 445 | Potency, µM (top dose mostly 57.1 µM), inactives show at the highest dose IkBa stabilization activation | ABC-DLBCL IkBa-CBG/CBR dual luciferase ratio, 4 h; response scale: scaled: untreated 0%, proteasome inhibitor 100% | 110,000 tested, 0.04% active; active means well fitted curve in the direction sought with a large enough effect in the signal ratio, not every such curve was filed as active; inconclusive means small, poorly fitted or top-dose-only effect, or a change in a side signal; the % refers to the signal ratio;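 further: the direction sought is a rising ratio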
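Luminescence ratio of IκBα-fused green versus native red beetle luciferase in OCI-Ly3 cells, 4 h post-doxycycline with compound; red signal alone, scaled from basal (0%) to zero light (-100%), flagged nonspecific or cytotoxic effects.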
p53ts 32C tox: kills p53ts cells at the permissive temperature; H1299-p53A138V at 32C, ATP luminescence viability, 24 h; Potency, µM (doses to about 46.1 µM), for the others: top-dose activity change, negative = cytotoxicity, usual class: cytotoxic; 130,000 tested, 0.93% active; AID 924;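 further: 0% = DMSO and -100% = full killing by reference compound; nearly all actives have a fitted effect of over 55% in size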
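ATP-content luminescence (ATPlite) read-out after 24 h compound exposure at 32C in H1299-p53A138V cells (600/well). Tested up to 46 uM. Normalized to DMSO (0%) and 100 uM tamoxifen (100% killing); Hill-fit AC50.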
Casp1 inh: blocks human caspase-1 allosterically or competitively. Caspase-1 enzyme, Ac-WEHD-AFC fluorogenic rate. Potency, µM (series often up to 57.5 µM), for inactives: top-dose activity change, negative = inhibition, most hits filed as inhibitors. 75,000 tested, 0.03% active. AID 900;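 further: plate controls were vehicle for no effect and no substrate for full effect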
FLuc inh: inhibitors of firefly luciferase. P08659. purified firefly luciferase, luminescence, 8 min. Potency, µM (series often up to 57.1 µM), for the others: at the highest dose activity change, negative = inhibition, usual class: inhibitors. 72,000 tested, 2.2% active. AID 411; further: on the % scale 0 is the no-effect control and ±100 the full control effect; nearly all actives have a fitted effect of over 40% in size
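Substrate buffer containing 10 uM ATP (pH 7.2 imidazole, Mg2+, KCl, detergent, BSA) is dispensed, compound pinned in, then luciferase/luciferin detector mix added. After 8 min at ambient temperature, light output is measured.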
Caspase-7 inhib: blocks human caspase-7 allosterically or competitively. 75,000 tested, 0.02% active. Potency, µM (doses to about 57.5 µM), inactives show at the highest dose activity change, negative = inhibition, hits mostly inhibitors. recombinant caspase-7, Ac-DEVD-AFC fluorescence rate. P55210; active means well fitted inhibition curve with a large enough effect in the main read-out, with a control signal flat, not every such curve was filed as active; inconclusive means small, poorly fitted or top-dose-only effect, or a change in a side signal; further: % of control where 0% means no effect
p53ts 39C tox: p53ts cell cytotoxicity, nonpermissive temperature | H1299-p53A138V viability at 39C, ATP luminescence, 24 h | 130,000 tested, 1.5% active | Potency, µM (highest dose often 46.1 µM), for the others: at the top dose activity change, negative = cell killing, actives largely listed as cytotoxic | AID 902; further: on the % scale 0 is the no-effect control and ±100 the full control effect; nearly all actives have a fitted effect of over 55% in size
* marks the source's active call; other numbers are inactive results; ? = inconclusive; / = not tested or not shown; [ ] = remark or other dose. A selection: hits, their analogues and other compounds. The true share with any hit is near 2.5%. Unless noted, the call rests on the fitted dose curve; in most records, active means well fitted curve in the direction sought with a large enough effect; inconclusive means small, poorly fitted or top-dose-only effect, or another doubt; inactive means no such curve, though single readings can be large; an effect the other way counts as inactive or inconclusive. Potency means the concentration at half of the fitted maximal effect.

SMILES	IkB signaling	p53ts 32C tox	Casp1 inh	FLuc inh	Caspase-7 inhib	p53ts 39C tox
O=C(Nc1ccc2c(c1)OCCO2)C1CCC1	2.2%	-4.7%	4.7%	-2.7%	-0.2%	-7.0%
CCSc1nnc(-c2ccc(Cl)cc2Cl)o1	-0.6%	-26.6%	-2.5%	?	0.5%	-17.9%
O=C(Nc1nc2ccc(F)cc2s1)c1nc(S(=O)(=O)Cc2ccccc2F)ncc1Cl	-3.2%	10µM*	/	/	/	5.01µM*
COCCCn1c(SCC(=O)NC2CCCCC2)nnc1-c1ccncc1	0.7%	6.0%	-1.4%	1.3%	2.2%	1.3%
Cc1cccc(OCC(=O)Nc2cccc(O)c2)c1	5.5%	-28.8%	0.2%	-10.5%	-3.9%	-25.0%
COc1ccc(C2CC(=O)N3CN(c4ccc(C)c(Cl)c4)CSC3=C2C#N)cc1OC (configuration not stated)	14.0%	0.2%	31.6µM*	-12.9%	?	-2.2%
CCNC(=O)c1c(NC(=O)c2nc(S(=O)(=O)CC)ncc2Cl)sc2c1CCCC2	?	?	/	/	/	3.16µM*
COc1ccc(NC(=O)CSc2nnc3scc(-c4ccc(Cl)cc4)n23)cc1	?	?	/	/	/	12.6µM*
CCOc1ccc(Nc2nc(-c3cccc(Cl)c3)c3c(n2)-c2ccccc2OC3)cc1	-4.6%	?	/	/	/	10µM*
COc1ccc(NC(=O)c2nc(S(=O)(=O)Cc3ccc(C)cc3)ncc2Cl)cc1	-4.0%	?	/	/	/	6.31µM*
O=C1CC(c2ccco2)Sc2nc3ccccc3n21 (configuration not stated)	9.6%	18.5%	-2.9%	-16.6%	-3.4%	6.5%
O=C1C2C(C(=O)N1c1ccncc1)C1C=CC2C12CC2 (configuration not stated)	2.8%	-8.3%	1.4%	-4.8%	0.2%	-6.5%
Cc1cc(C(=O)CN2CCC(C)CC2)c(C)n1-c1ccc(F)cc1	/	-0.3%	/	/	/	-6.3%
CN(c1cccc(NC(=O)Nc2cccc(Cl)c2)c1)S(C)(=O)=O	?	-19.9%	-1.7%	10µM*	-2.9%	-23.9%
COc1ccccc1-n1cc(C(=O)NCC(=O)N2CCN(c3ccccc3)CC2)c2ccccc2c1=O	0.1%	12.6µM*	0.2%	2µM*	-0.3%	12.6µM*
Cc1ccc2[nH]cc(C(c3ccccc3)c3ccc(C)s3)c2c1 (configuration not stated)	?	?	/	/	/	12.6µM*
COc1ccccc1Nc1nc2ccccc2n1C	2.0%	?	-2.9%	15.8µM*	-3.0%	18.4%
O=C(Nc1cccc(Cl)c1)N1CCN(Cc2ccccc2)CC1	-1.8%	-11.9%	-2.0%	15.8µM*	-2.6%	-15.2%
COC(=O)[C@@]1(Cc2ccc(F)cc2)[C@H]2c3cc(C(=O)N4CCCC4)n(Cc4ccc(C(F)(F)F)nc4)c3C[C@H]2CN1C(=O)c1ccccc1	/	15.3%	-3.4%	/	-8.1%	3.6%
Cc1nc2ncnn2c(N2CCN(C(c3ccccc3)c3ccccc3)CC2)c1C	?	?	-5.8%	1.3%	/	20µM*
COCCCNC(=O)c1ccc2c(=O)n(C3CCCC3)c(=S)[nH]c2c1	-0.8%	16.6%	2.2%	2.5%	-0.3%	11.3%
Cc1ccc(NC(=O)c2ccc3ccccc3n2)nc1	?	12.6µM*	-2.6%	6.31µM*	0.3%	?
Cc1ccc2[nH]c3c(=O)n(CC(=O)N(CCN(C)C)Cc4ccccc4)ncc3c2c1	-4.2%	-5.9%	/	/	/	-16.5%
CCOc1ccc2nc(N3CCC(C(=O)Nc4nnc(CC)s4)CC3)sc2c1	6.7%	-6.9%	-2.0%	-6.4%	-2.4%	4.4%
CC1=C(C(=O)Nc2cc(Cl)ccc2C)C(c2cccs2)n2ncnc2N1 (configuration not stated)	?	-2.0%	/	/	/	19.4%
SMILES	IkB signaling	p53ts 32C tox	Casp1 inh	FLuc inh	Caspase-7 inhib	p53ts 39C tox
CCOc1ccc(Nc2ncnc3c2cnn3-c2ccccc2)cc1	0.4%	4.4%	1.1%	2.6%	1.6%	15.2%
COc1cc(C(=O)Nc2cc(C)ccn2)cc(OC)c1OC	1.4%	0.2%	0.7%	0.0%	-1.2%	-16.2%
O=C(CC1S/C(=N/N=C/c2cccs2)NC1=O)Nc1ccc(Cl)c(Cl)c1 (configuration not stated)	/	/	/	/	/	8.0%
COc1ccc(NC(=O)c2cc3nc(-c4ccc(C)c(C)c4)cc(C(F)(F)F)n3n2)cc1	11.9%	-0.9%	/	/	/	10µM*
CCC(=O)Nc1cccc(NC(=O)COc2ccc(OC)cc2)c1	4.0%	-24.8%	0.5%	20µM*	0.1%	-10.2%
C=CCn1c(SCC(=O)c2ccc(OC)cc2)nnc1C(C)NC(=O)c1cccs1 (configuration not stated)	?	12.6%	-2.1%	-2.2%	-2.5%	-1.1%
O=c1cc(-c2ccccc2O)oc2ccc3ccccc3c12	20.1%[11.4 µM]	2.51µM*	-0.6%	0.501µM*	-0.8%	2µM*
N#CCc1nc(CSc2nc3ccccc3o2)cs1	0.5%	-3.6%	-0.4%	-10.5%	-4.8%	-7.7%
COc1cccc2sc(Nc3nc(-c4ccccn4)cs3)nc12	?	-1.6%	-3.7%	?	-11.8%	?
CCc1ccccc1-n1c(SCC(=O)Nc2ccc(C)cc2)nc2n[nH]c(C)c2c1=N	?	-16.7%	/	/	/	-6.1%
N#Cc1ccc(OC(=O)c2ccc(N=C(N)N)cc2)cc1	0.7%[11.4 µM]	8.6%[9.22 µM]	1.3%[11.5 µM]	-0.3%[11.4 µM]	1.0%[11.5 µM]	9.9%[9.22 µM]
Cc1cc(C)c(C#N)c(SCC(=O)Nc2ccccc2C#N)n1	?	?	/	/	/	10.0%
CCOc1ccc2nc(NC(=O)CSc3nnc(-c4ccncc4)n3CC3CCCO3)sc2c1 (configuration not stated)	-0.9%	?	-1.2%	2.51µM*	0.5%	-28.4%
CCOc1ccc2nc(C)cc(Nc3ccccc3OCC)c2c1	0.3%	-29.7%	/	/	/	7.94µM*
CO[C@H]1COC(=O)C/C=C\[C@@H](C)COC(=O)[C@@H](C)NC(=O)C/C=C\[C@@H]1C	/	6.9%[9.22 µM]	0.5%[11.5 µM]	0.0%[11.4 µM]	-1.0%[11.5 µM]	17.7%[9.22 µM]
COc1ccc(C(c2sc3ncnn3c2O)N2CCN(c3ccccc3F)CC2)cc1OC (configuration not stated)	?	-0.9%	-2.7%	10µM*	1.7%	-0.9%
CCc1cccc(NC(=O)Cn2c(=O)n(CCC(=O)NCc3ccccc3Cl)c(=O)c3sccc32)c1	?	?	/	/	/	12.6µM*
CC(=O)c1ccc(NC(=O)c2ccc(-n3cnnc3)cc2)cc1	-1.6%	-2.8%	/	/	/	-22.3%
O=C(NCc1ccccc1Cl)c1ccc(Cn2c(SCc3ccccc3)nc3cccnc32)cc1	/	-24.2%	/	/	/	/
